Screening data from PubChem.
Shown is part of a subset that was picked to be rich in hits.
Pf apPOL block = Pf-apPOL inhibitors, biochemical, fluorescence. Plasmodium falciparum apicoplast DNA polymerase (apPOL). Recombinant Pf-apPOL, molecular beacon fluorescence, 1.5 h. inhibition, % at 10 µM. 210,000 compounds, 0.25% hits
mHTT CaM bind = mutant huntingtin-calmodulin interaction inhibitors – biochemical, AlphaScreen, primary screen; AID 1671202, 2021; AlphaScreen His-mHTT/GST-CaM binding, luminescence; 190,000 compounds, 3.6% hits; inhibition, % at 15 µM;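 also: 0% = both proteins with DMSO and 100% = one protein alone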
Active calls of the source: *. Rule as the data show it: active = inhibition above about 50%; inactive = the rest.

For O=C(Nc1ccc(N2S(=O)(=O)c3ccccc3S2(=O)=O)cc1)c1ccco1 the results were Pf apPOL block -1 and mHTT CaM bind 3.
COc1ccc([C@H]2C[C@@H](n3cc(-c4ccc(F)cc4)nn3)[C@H](O)CN2Cc2cccs2)cc1 was read as Pf apPOL block 2 and mHTT CaM bind -1.
Screening Cc1cc(C2C(C#N)=C(N)N(c3cccnc3)C3=C2C(=O)CCC3)c(C)s1 (stereo unspecified) returned Pf apPOL block -4 and mHTT CaM bind -2.
`O=C1C(Nc2ccc(F)c(F)c2)=C(N2CCOCC2)C(=O)c2ccccc21` gave Pf apPOL block -10 and mHTT CaM bind 32.
`CCc1ccccc1S(=O)(=O)N1CCc2c(c(-c3nc(C)no3)nn2C)C1` gave Pf apPOL block 0 and mHTT CaM bind -2.
For Cc1cccc(CN2CCc3nc(N4CCC(C)CC4)ncc3C2)c1 the results were Pf apPOL block -1 and mHTT CaM bind 13.
Screening CC(C)(C)C(=O)NCc1cccnc1-c1ccc(F)cc1 returned Pf apPOL block 0 and mHTT CaM bind -14.
For CC1=NN(c2nc(-c3ccccc3)cs2)C(=O)/C1=C/c1ccco1 the results were Pf apPOL block 9 and mHTT CaM bind 76*.
Cc1cc(N2Cc3ccccc3C2)ccc1C=O was read as Pf apPOL block 3 and mHTT CaM bind 82*.
Screening CC1CCCN(c2nc(-c3ccc([N+](=O)[O-])cc3)nc3ccccc23)C1 (stereo unspecified) returned Pf apPOL block 0 and mHTT CaM bind 60*.
CC1(C)C2CCC1(C)C(OCC(O)CN1CCN(c3cccc(C(F)(F)F)c3)CC1)C2 (stereo unspecified) was read as Pf apPOL block -5 and mHTT CaM bind 93*.
For COc1cc(OC)c(C2C3=C(CC(C)(C)CC3=O)Nc3nc4ccccc4n32)cc1OC (stereo unspecified) the results were Pf apPOL block 4 and mHTT CaM bind 8.
O=C(CCC1CCCN(C(=O)Nc2cccc(F)c2)C1)N1CCN(c2ccccc2)CC1 (stereo unspecified) was read as Pf apPOL block -4 and mHTT CaM bind 50*.
Screening Cn1c(=O)c2ccnn2c2ccc(C(=O)NCc3ccccc3)cc21 returned Pf apPOL block 3 and mHTT CaM bind -2.
`O=C(Nc1ccc(S(=O)(=O)Nc2nccs2)cc1)Nc1ccc(Cl)c(Cl)c1` gave Pf apPOL block -3 and mHTT CaM bind 78*.
For COc1ccc(OC)c(-c2c(C)c3cc(OC(=O)C4CC4)ccc3oc2=O)c1 the results were Pf apPOL block -9 and mHTT CaM bind 1.
Screening Cc1ccc(NC(=O)Cn2[nH]c3c(cnc4ccc(F)cc43)c2=O)cc1C returned Pf apPOL block 7 and mHTT CaM bind -5.
`O=[N+]([O-])c1cc(C(F)(F)F)ccc1Sc1ccccc1` gave Pf apPOL block -4 and mHTT CaM bind 55*.
Screening Cc1cc(C)cc(-n2nnc(C(=O)NCc3cccs3)c2N)c1 returned Pf apPOL block -6 and mHTT CaM bind 0.
Screening COc1ccc(OC)c(CCNC(=O)CCC(=O)N2CC3CCCN3c3ccccc32)c1 (stereo unspecified) returned Pf apPOL block -2 and mHTT CaM bind 53*.
For Cc1nc(N)sc1-c1csc(Nc2ccccn2)n1 the results were Pf apPOL block -6 and mHTT CaM bind 87*.
For CCOc1ccc(CC(=O)N2CCCCC2c2nc(COC)no2)cc1 (stereo unspecified) the results were Pf apPOL block -5 and mHTT CaM bind 0.
Cc1ccc(Cc2c(C)nc(C)nc2N2CCN(C(=O)c3cccs3)CC2)cc1 was read as Pf apPOL block 2 and mHTT CaM bind 11.
For Cc1nc(C)c(-c2csc(NCc3ccco3)n2)s1 the results were Pf apPOL block -6 and mHTT CaM bind 12.
Screening CC(=O)N(C1=C(N2CCCC2)C(=O)c2ccccc2C1=O)c1cccc(Cl)c1 returned Pf apPOL block 1 and mHTT CaM bind 100*.
For O=C(NCc1ccc(F)cc1)c1csc2c1CCCCC2 the results were Pf apPOL block -2 and mHTT CaM bind -4.
For O=C(NCC1CCN(Cc2cccs2)CC1)c1ccc2nsnc2c1 the results were Pf apPOL block -4 and mHTT CaM bind -6.
CC(C)C(=O)Nc1ccc(NC(=O)c2ccc(C(C)C)cc2)cc1 was read as Pf apPOL block -3 and mHTT CaM bind 2.
`O=C(Nc1cccc(Cl)c1)N1CCC2(CC1)Nc1ccccc1-n1cccc12` gave Pf apPOL block -1 and mHTT CaM bind 24.
`O=C(Nc1ccc(F)cc1F)N1CCc2c(nc3cc[nH]n3c2=O)C1` gave Pf apPOL block 5 and mHTT CaM bind 6.
`CCOc1ccc(/C=C(\C#N)c2nc3ccccc3s2)cc1OC` gave Pf apPOL block -2 and mHTT CaM bind -12.
Screening O=C(NCc1ccc(F)cc1)N1CC2CCCN2c2ccccc21 (stereo unspecified) returned Pf apPOL block -4 and mHTT CaM bind 77*.
Screening C=CCN1C(=O)/C(=C/c2ccc(O)cc2)SC1=Nc1ccccc1 returned Pf apPOL block -4 and mHTT CaM bind 78*.
Screening O=C(CSc1ccc(-c2ccccn2)nn1)Nc1ccc(F)c(F)c1 returned Pf apPOL block -6 and mHTT CaM bind 99*.
Screening CN1/C(=C/c2cccc[n+]2CCO)Sc2ccccc21 returned Pf apPOL block -1 and mHTT CaM bind 8.
For COc1ccccc1C(=O)N1CCCC1c1nc(-c2ccccc2OC)no1 (stereo unspecified) the results were Pf apPOL block 2 and mHTT CaM bind -4.
`O=c1cc(O)c2sc(Nc3ccc(F)cc3)nc2[nH]1` gave Pf apPOL block 4 and mHTT CaM bind 20.
CC(C)NC(=O)c1cncc(-c2ccc(F)cc2F)c1 was read as Pf apPOL block 63* and mHTT CaM bind 6.
For O=C(O)c1cnn2c(C(F)(F)F)cc(C3CC3)nc12 the results were mHTT CaM bind -3.
`Cc1ccnc(N2CCCC(C(=O)NCCCN3CCN(C)CC3)C2)n1` (stereo unspecified) gave Pf apPOL block -10 and mHTT CaM bind -5.
COc1ccc(Nc2nc(-c3ccc(Cl)c(Cl)c3)cs2)cc1 was read as Pf apPOL block -6 and mHTT CaM bind 40.
Screening O=C(c1cnc2ccccc2n1)N1CC(c2nc(-c3cccc(C(F)(F)F)c3)no2)C1 returned Pf apPOL block 1 and mHTT CaM bind 0.
`COc1ccc(-n2c(CCC(=O)O)ccc2-c2cccs2)c(OC)c1` gave Pf apPOL block 8 and mHTT CaM bind 55*.
For C/C=c1\nc(-c2ccc(F)cc2)n2c1nc1nonc12 the results were Pf apPOL block -2 and mHTT CaM bind -12.
